Reference: PubChem BioAssay (NCI)
About 83,000 compounds went through this panel and 20% of them were active in at least one assay; those are over-represented in the sample as a whole.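 Interpretation: 100, growth as untreated; towards 0, rising growth inhibition; 0, no net growth; 0 to -100, cell death. Compounds scoring below 10 were considered active.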 Unmarked numbers belong to inactive results. The source made the active and inactive calls.

Legend:
Assay in all cases: NCI-60 one-dose screen, 48 h (100 = growth as untreated, 0 = no growth, -100 = all killed)
[1] = system: NCI-H460 lung; conditions: 10 µM unless noted
[2] = system: 786-0 renal; conditions: 10 µM unless noted
[3] = system: DU-145 prostate; conditions: 10 µM unless noted
[4] = system: MDA-MB-231 breast; conditions: 10 µM unless noted
[5] = system: SF-268 CNS; conditions: 10 µM unless noted
[6] = system: SF-539 CNS; conditions: 10 µM unless noted
[7] = system: HCT-15 colon; conditions: 10 µM
[8] = system: HT29 colon; conditions: 10 µM unless noted
[9] = system: SNB-19 CNS; conditions: 10 µM unless noted
[10] = system: UACC-62 melanoma; conditions: 10 µM unless noted
[11] = system: SK-MEL-28 melanoma; conditions: 10 µM unless noted
[12] = system: SN12C renal; conditions: 10 µM unless noted
[13] = system: UO-31 renal; conditions: 10 µM unless noted
[14] = system: TK-10 renal; conditions: 10 µM unless noted
[15] = system: HL-60(TB) leukemia; conditions: 10 µM unless noted
[16] = system: T-47D breast; conditions: 10 µM unless noted
[17] = system: MDA-MB-435 melanoma; conditions: 10 µM unless noted
[18] = system: SW-620 colon; conditions: 10 µM unless noted
[19] = system: MCF7 breast; conditions: 10 µM unless noted
[20] = system: KM12 colon; conditions: 10 µM unless noted

Structure (SMILES)	growth [1]	growth [2]	growth [3]	growth [4]	growth [5]	growth [6]	growth [7]	growth [8]	growth [9]	growth [10]	growth [11]	growth [12]	growth [13]	growth [14]	growth [15]	growth [16]	growth [17]	growth [18]	growth [19]	growth [20]
ClCCN(CCCl)c1nc(Cl)c(C2CC(c3ccccc3)=NN2c2ccccc2)s1 (centres undefined)	89.1%	91.7%	99.7%	88.1%	88.9%	102%	101%	82.5%	79.9%	60.9%	98.6%	90.4%	72.4%	108%	101%	66.3%	103%	86%	91.6%	98.3%
NC(=O)SCC(=O)Nc1ccc([As](=O)(O)O)cc1	101%	82.8%	101%	90.8%	100%	83.8%	81.5%	93.7%	92.8%	97.3%	101%	89.8%	93.8%	105%	56.9%	112%	98.5%	73.9%	75.3%	97.6%
Oc1ccccc1OB(Oc1ccccc1O)N(CCCl)CCCl	68.3%	92.3%	86.9%	71%	63.5%	63.2%	75.7%	85.9%	87.2%	94.7%	110%	78.4%	51.9%	98.9%	0.713% (active)	101%	87.4%	82.9%	88.2%	69.4%
O=C(O)CNC(=O)c1ccccc1	103%	100%	119%	110%	107%	89%	98%	114%	98.6%	103%	107%	107%	95.8%			104%	100%	99.7%	104%	105%
C[As](=O)(O)c1ccc(C(=O)O)cc1	112%	109%	109%	102%	110%	102%	99.2%	108%	106%	101%	106%	107%	93.2%	107%	102%	110%	98.4%	105%	100%	111%
CCOP(=O)(OCC)Oc1ccc(Sc2ccc(OP(=O)(OCC)OCC)cc2)cc1	113%	92.6%	103%	119%	100%	104%	107%	108%	100%	111%	111%	101%	75%	107%	96%	97.9%	96.8%	113%	118%	99.9%
Clc1ccc(SSC(Cl)(Cl)Cl)cc1	101%	106%	114%	116%	104%	103%	112%	101%	121%	116%	120%	102%	99.9%		113%	114%	105%	97.6%	108%	108%
CC(=O)OC1CCC2(C)C(=CCC3C4CC(CN5CC5)C(=O)C4(C)CCC32)C1 (centres undefined)	88.2%	87.9%	80.8%	99.6%	101%	98.1%	89.7%	85.2%	98.4%	94.4%	97.9%	99.6%	34.1%		64.2%	-11.8% (active)	90.4%	65.3%	15.5%	-3.45% (active)
CNC(=O)Oc1ccccc1-c1ccccc1	112%	95.9%	106%	114%	100%	104%	106%	101%	97.7%	102%	109%	106%	81.8%	90.5%	94.8%	105%	99.3%	103%	106%	102%
NC(=O)OCC(CO)(c1ccccc1)c1ccccc1	107%	96.7%	104%	114%	101%	96.8%	98.8%	97.9%	108%	115%	112%	98.4%	80.1%	97.7%	114%	97.3%	101%	107%	99.3%	96.6%
CC(C)(O)/C=C/C(=O)[C@](C)(O)[C@H]1[C@H](O)C[C@@]2(C)[C@@H]3CC=C4[C@@H](C=C(O)C(=O)C4(C)C)[C@]3(C)C(=O)C[C@]12C	-20.8% (active)	-96.2% (active)	-40.2% (active)	-25% (active)	-27.5% (active)	-53.6% (active)	-52% (active)	-31.1% (active)	-53.1% (active)	-29.9% (active)		7% (active)	-54.6% (active)	-54.9% (active)	-38.9% (active)	-15.3% (active)	-52.1% (active)	-20% (active)	2.31% (active)	-60.9% (active)
S=P(NC1CCCCC1)(N1CC1)N1CC1	82.8%	101%	108%	104%	98.6%	107%	108%	101%	113%	91.4%	122%	98.1%	94.1%	116%	91.3%	106%	110%	96.5%	89%	110%
CC1(C)CC2(CC(C)(C)c3cc(O)c(O)cc32)c2cc(O)c(O)cc21	97.7%	94%	98.8%	91.5%	88.6%	98.4%	89.5%	114%	104%	83.3%	97%	94.2%	75.2%	117%	104%	104%	84.8%	95.7%	94.5%	94.4%
NS(=O)(=O)c1nc[nH]c1[N+](=O)[O-]	106%	102%	111%	102%	103%	100%	101%	93.1%	105%	102%	105%	102%	84.7%	99.5%	102%	99.8%	115%	107%	94.9%	103%
CC1=C(SCCC(=O)OCC(=O)NCCC[Te]c2ccccc2)C(=O)c2ccccc2C1=O	-43.1% (active)	23.2%	-6.6% (active)	-34.5% (active)	-13.1% (active)	-60.3% (active)	10.4%	11.2%	9.54% (active)	2.51% (active)	-11.4% (active)	7.58% (active)	-0.644% (active)	18.9%	-2.74% (active)	18.9%	4.67% (active)	22.1%	3.85% (active)	2.96% (active)
O=C1NC(=O)C(O)(C2(O)C(=O)NC(=O)NC2=O)C(=O)N1	100%	93.4%	109%	91.2%	91.6%	88%	107%	104%	96.1%	87.2%	109%	92.3%	86.1%		85.9%	101%	108%	96.4%	138%	100%
C/C(=N/OC(=O)N(C)C)c1ccc(Cl)cc1Cl	104%	100%	109%	116%	103%	95.9%	105%	105%	103%	98.7%	110%	96.8%	80.8%	88.5%	93.7%	96.7%	96%	106%	95%	108%
